# PubChem BioAssay (NCATS)
# Records with an inconclusive call do not appear. A call without a number means that no potency is given here. The source made the active and inactive calls. Unless noted, calls come from the whole dose curve; as a rule, active = well fitted curve in the direction sought with a large enough effect; inconclusive = small, poorly fitted or top-dose-only effect, or another doubt; inactive = no such curve, though single readings can be large; an effect the other way counts as inactive or inconclusive.
# Assays:
# [1] = S16 Schwann cell viability assay (CellTiter-Glo assay) (AID 624031);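 note: cellular ATP luminescence as a viability measure; nearly all actives have a fitted effect of over 70% in size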
# How it was run: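 Untransfected S16 rat Schwann cells; compound 24 h, 37 °C/5% CO2; CellTiter-Glo ATP luminescence. % activity vs no-cell wells and DMSO controls (0%); concentration-effect curves classed by r2, response magnitude, activity.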
# AA1029 = assay: qHTS profiling for inhibitors of Plasmodium falciparum proliferation (AID 504749); note: nearly all actives have a fitted effect of over 60% in size; note: potency is the fitted concentration of half-maximal effect; details: P. falciparum in erythrocytes, SYBR Green DNA, 72 h; series mostly up to 12.8 µM
# How it was run: (§1)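 Readout was DNA-dye fluorescence from lysed cultures, ex 485/em 535 nm. Parasitized red cells had grown 72 h with compound; data scaled between 0.29 uM artemisinin and DMSO wells and corrected using vehicle-only plates.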
# CP194 = assay: as above; details: P. falciparum in erythrocytes, SYBR Green DNA, 72 h; series mostly up to 12.8 µM
# How it was run: as §1
# CP201 = assay: as above; details: P. falciparum in erythrocytes, SYBR Green DNA, 72 h; series mostly up to 12.8 µM
# How it was run: as §1
# CP247 = assay: as above; details: P. falciparum in erythrocytes, SYBR Green DNA, 72 h; series mostly up to 12.8 µM
# How it was run: as §1
# CP250 = assay: as above; details: P. falciparum in erythrocytes, SYBR Green DNA, 72 h; series mostly up to 12.8 µM
# How it was run: as §1
# CP256 = assay: as above; details: P. falciparum in erythrocytes, SYBR Green DNA, 72 h; series mostly up to 12.8 µM
# How it was run: as §1
# CP265 = assay: as above; details: P. falciparum in erythrocytes, SYBR Green DNA, 72 h; series mostly up to 12.8 µM
# How it was run: as §1
# CP286 = assay: as above; details: P. falciparum in erythrocytes, SYBR Green DNA, 72 h; series mostly up to 12.8 µM
# How it was run: as §1
# CP335 = assay: as above; details: P. falciparum in erythrocytes, SYBR Green DNA, 72 h; series mostly up to 12.8 µM
# How it was run: as §1
# DFO2036 = assay: as above; details: P. falciparum in erythrocytes, SYBR Green DNA, 72 h; series mostly up to 12.8 µM
# How it was run: as §1
# DIV14 = assay: as above; details: P. falciparum in erythrocytes, SYBR Green DNA, 72 h; series mostly up to 12.8 µM
# How it was run: as §1
# DIV17 = assay: as above; details: P. falciparum in erythrocytes, SYBR Green DNA, 72 h; series mostly up to 12.8 µM
# How it was run: as §1
# DIV30 = assay: as above; details: P. falciparum in erythrocytes, SYBR Green DNA, 72 h; series mostly up to 12.8 µM
# How it was run: as §1
# Dd2 = assay: as above; details: P. falciparum in erythrocytes, SYBR Green DNA, 72 h; series mostly up to 12.8 µM
# How it was run: as §1
# P93_24 = assay: as above; details: P. falciparum in erythrocytes, SYBR Green DNA, 72 h; series mostly up to 12.8 µM
# How it was run: as §1
# PC15 = assay: as above; details: P. falciparum in erythrocytes, SYBR Green DNA, 72 h; series mostly up to 12.8 µM
# How it was run: as §1
# TAB109 = assay: as above; details: P. falciparum in erythrocytes, SYBR Green DNA, 72 h; series mostly up to 12.8 µM
# How it was run: as §1
# TAB165 = assay: as above; details: P. falciparum in erythrocytes, SYBR Green DNA, 72 h; series mostly up to 12.8 µM
# How it was run: as §1
# [2] = S16 Schwann cell PMP22 intronic element beta-lactamase assay (AID 624044; calls by dose curve; note: nearly all actives have a fitted effect of over 15% in size)
# How it was run: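 Rat S16 Schwann cells with beta-Lac driven by a PMP22 intronic element, compound-treated 24 h at 37 °C. LiveBLAzer FRET B/G read: 460 nm normalized to potassium clavulanate vs DMSO; 535 nm FRET as viability; concentration-effect curves classified.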
SMILES,outcome [1],Potency (AA1029),Potency (CP194),Potency (CP201),Potency (CP247),Potency (CP250),Potency (CP256),Potency (CP265),Potency (CP286),Potency (CP335),Potency (DFO2036),Potency (DIV14),Potency (DIV17),Potency (DIV30),Potency (Dd2),Potency (P93_24),Potency (PC15),Potency (TAB109),Potency (TAB165),Potency [2]
CC1(C)OC2CC(=O)OC[C@@]23C1CC(=O)[C@]1(C)C3CC[C@@]2(C)C(c3ccoc3)OC(=O)C3O[C@@]321 (stereo not given in full),inactive,inactive,inactive,inactive,inactive,inactive,inactive,inactive,inactive,inactive,inactive,inactive,inactive,inactive,inactive,inactive,inactive,inactive,inactive,
O=C1OC(CO)C(O)C(O)C1O (stereo not given),inactive,inactive,inactive,inactive,inactive,inactive,inactive,inactive,inactive,inactive,inactive,inactive,inactive,inactive,inactive,,inactive,inactive,inactive,inactive
CN1CC(=O)N=C1N,,inactive,inactive,inactive,inactive,inactive,inactive,inactive,inactive,inactive,inactive,inactive,inactive,inactive,inactive,inactive,inactive,inactive,inactive,inactive
CCCC(=O)O[C@]1(C(=O)CO)CCC2[C@@H]3CCC4=CC(=O)CC[C@]4(C)C3C(O)C[C@]21C (stereo not given in full),inactive,inactive,inactive,inactive,inactive,inactive,inactive,inactive,inactive,inactive,inactive,inactive,inactive,inactive,inactive,inactive,inactive,inactive,inactive,inactive
OCC1OC([S-])[C@H](O)C(O)C1O.[Au+] (stereo not given in full),inactive,inactive,inactive,inactive,inactive,inactive,inactive,inactive,inactive,inactive,inactive,inactive,inactive,inactive,inactive,inactive,inactive,inactive,inactive,inactive
CC1(C)OC2CO[C@]3(COS(N)(=O)=O)OC(C)(C)OC3C2O1 (stereo not given in full),inactive,inactive,inactive,inactive,inactive,inactive,inactive,inactive,inactive,inactive,inactive,inactive,inactive,inactive,inactive,inactive,inactive,inactive,inactive,inactive
COc1cc(C2c3cc4c(cc3C(O[C@@H]3OC5COC(c6cccs6)OC5C(O)C3O)C3COC(=O)C23)OCO4)cc(OC)c1O (stereo not given in full),inactive,2.24 µM (active),1.69 µM (active),4.78 µM (active),2.24 µM (active),2 µM (active),3.16 µM (active),2.82 µM (active),1.26 µM (active),1.69 µM (active),1.12 µM (active),1.9 µM (active),4.26 µM (active),2.13 µM (active),1.41 µM (active),1.58 µM (active),4.47 µM (active),2.24 µM (active),1.41 µM (active),
COc1ccc2cc(C(C)CO)ccc2c1 (stereo not given),inactive,inactive,inactive,inactive,inactive,inactive,inactive,inactive,inactive,inactive,inactive,inactive,inactive,inactive,inactive,inactive,inactive,inactive,inactive,inactive
CC(=O)N[C@H](CC(C)C)C(=O)O,,inactive,inactive,inactive,inactive,inactive,inactive,inactive,inactive,inactive,inactive,inactive,inactive,inactive,inactive,inactive,inactive,inactive,inactive,inactive
COC1C=CO[C@@]2(C)Oc3c(C)c(O)c4c(O)c(c5c(nc6cc(C)ccn65)c4c3C2=O)NC(=O)/C(C)=C\C=CC(C)C(O)[C@@H](C)C(O)C(C)[C@@H](OC(C)=O)C1C (stereo not given in full),inactive,12.6 µM (active),12 µM (active),,8.91 µM (active),,,11.2 µM (active),,13.5 µM (active),,1.07 µM (active),0.536 µM (active),1.35 µM (active),12.6 µM (active),3.98 µM (active),12.6 µM (active),11.2 µM (active),2.24 µM (active),inactive
CC(=O)OC1CCC2C3CCc4cc(O)ccc4C3CCC12C (stereo not given),inactive,inactive,inactive,inactive,inactive,inactive,inactive,inactive,inactive,inactive,inactive,inactive,inactive,inactive,inactive,inactive,inactive,inactive,inactive,inactive
